Measured values from PubChem BioAssay (NCI).
About 83,000 compounds went through this panel and 20% of them were active in at least one assay; those are over-represented in the sample as a whole.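 The endpoint reported here, percent growth, reads 100 for growth as untreated, 0 for no net growth and -100 for all cells dead.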 Calls of active or inactive are those of the source. Rule for the calls: active = growth percent below 10; inactive = the rest.

Tested on: HL-60(TB) leukemia
Test: NCI-60 one-dose screen, 48 h (100 = growth as untreated, 0 = no growth, -100 = all killed)
Settings: 10 µM unless noted

| Compound | growth |
| --- | --- |
| COc1ccc(C2C=C(c3ccc(N)cc3)N=C3SC=CN32)cc1OC (stereo not given) | 105% (inactive) |
| CC1=C(C)C(=O)OC([C@](C)(O)[C@]2(O)CC[C@@]3(O)[C@@H]4C[C@H]5O[C@]56CC=CC(=O)[C@]6(C)[C@H]4CC[C@]23COC(=O)c2ccc(C)o2)C1 (stereo not given in full) | -22.6% (active) |
| COc1cc(C2=N/C(=C\c3cc4ccccc4nc3Oc3ccccc3)C(=O)N2C(=N)N)cc(OC)c1OC | 77.2% (inactive) |
| Oc1ccc(Br)cc1/C=N/NC(=S)NC12CC3CC(CC(C3)C1)C2 | -25.8% (active) |
| COc1cc(CNC(=O)CCCC/C=C/C(C)C)ccc1OCc1cn(-c2ccc(C(F)(F)F)cc2)nn1 | 85.3% (inactive) |
| O=c1c2c(=NCCN3CCCC3)cc3c(=O)n(CCCN4CCOCC4)c(=O)c4c(-c5ccc(CN6CCCC6)cc5)cc(c(O)n1CCCN1CCOCC1)c2c4-3 | -36.5% (active) |
| O=C(/C=C/c1ccccc1Cl)c1cccc(OCCCCOc2cccc(C(=O)/C=C/c3ccccc3Cl)c2)c1 | 105% (inactive) |
| CN(C)C(=S)SCN1C(=O)c2ccc([N+](=O)[O-])cc2S1(=O)=O | 75.3% (inactive) |
| Nc1nc2ccccc2c2c(=O)c3cc(Cl)ccc3sc12 | 103% (inactive) |
| O=C1/C(=C/c2ccc(-c3cccc(C(F)(F)F)c3)o2)SC(=S)N1CCc1ccc(O)cc1 | 35.7% (inactive) |
| COc1cnc2c(c1)C(=O)c1c-2n(CCCBr)c(=O)c2cc([N+](=O)[O-])ccc12 | 5.74% (active) |
| Brc1ccc(/C=C(/C2=NCCN2)n2ccc3ccccc32)cc1 | 26.2% (inactive) |
| Cc1cc(C)c2nc(Nc3nc(C)c(C)c(=O)[nH]3)nc(C)c2c1 | -10.2% (active) |
| c1ccc(OCCC[P+](c2ccccc2)(c2ccccc2)c2ccccc2)cc1 | -57.3% (active) |
| COc1ccncc1C#Cc1cncc(C(=O)Nc2ccc(CN3CCN(C)CC3)c(C(F)(F)F)c2)c1 | 8.01% (active) |
| COc1ccc(-c2ccc(=O)oc2C#Cc2cc(OC)c(OC)c(OC)c2)cc1O | -45.7% (active) |
| Cc1ccc(Sc2ccccc2N)cc1 | 115% (inactive) |
| Cn1ccnc1C(=O)/C=C/c1ccc(C(=O)Nc2nc3ccccc3[nH]2)cc1 | 26.7% (inactive) |
| COC(=O)c1cc(N=C2NC(=O)/C(=C/C=C/c3ccccc3)S2)ccc1O | -0.749% (active) |
| O=S(=O)(NCCCNc1nccc(-c2c(-c3cccc(O)c3)nc3occn23)n1)c1ccc(Br)cc1 | 69.7% (inactive) |

| Compound | growth |
| --- | --- |
| N#CC(C#N)=Cc1c(-c2ccccc2)[nH]c2ccccc12 | -7.65% (active) |
| O=[N+]([O-])c1ccc(/C=N\Nc2ccccc2)cc1 | 94.6% (inactive) |
| CN1C(=O)N(C)C2C1NN=c1s/c(=C\c3ccc(F)cc3)c(=O)n12 (stereo not given) | -22.4% (active) |
| CCCCn1c(-c2ccc(C(=O)O/N=C(\N)c3ccc4c(c3)OCO4)cc2)nc(-c2ccccc2)c1-c1ccccc1 | -52.4% (active) |
| COC(=O)CCCCN=Cc1c(O)c(O)c(C(C)C)c2cc(C)c(-c3c(C)cc4c(C(C)C)c(O)c(O)c(C=NCCCCC(=O)OC)c4c3O)c(O)c12 | 10.9% (inactive) |
| CC(=S)NC(=O)C(=O)/C=C1/NC(=O)C(=O)S1 | 104% (inactive) |
| CC(C)c1[nH]nc2c(NCc3ccc(-c4ccccn4)cc3)nc(SCCN)nc12 | -24.4% (active) |
| CC1CCc2cc(F)cc3c(=O)c(C(=O)O)cn1c23 (stereo not given) | 107% (inactive) |
| Nc1c(C(=O)Nc2ccccc2)sc2nc3c(cc12)CCCC3 | 15.5% (inactive) |
| Cc1c(C(=O)N[C@@H](Cc2ccccc2)C(=O)C(=O)NCc2ccc(F)cc2)[nH]c2ccccc2c1=O | 96.8% (inactive) |
| CN(C)CCN(Cc1ccccc1)c1ccccc1 | 86.6% (inactive) |
| CCOC(=O)c1cc(C(=O)c2ccc(Cl)cc2)n2ccc(-c3cc[n+](CC(=O)c4ccc(OC)cc4)cc3)cc12 | 24.9% (inactive) |
| Cc1cccc(NC(=O)CCc2ccc(N3C(N)=NC(N)=NC3(C)C)cc2)c1 | 20.1% (inactive) |
| CC[C@H](Nc1ncnc(N)c1C(N)=O)c1nc2cccc(NCc3ccc(C(=O)NO)cc3)c2c(=O)n1-c1ccccc1 | 126% (inactive) |
| Cc1ccc(C(C)C)c(OCc2ccc(C(=O)N/N=C/c3cccc(O)c3O)cc2)c1 | -4.57% (active) |
| COC(=O)c1c2c(c(C)[n+]([O-])c1C)C(=O)C=C(NCc1ccc(OC)cc1)C2=O | -30.5% (active) |
| Clc1ccc(-c2nc(C(Cl)Cl)nc3cc(-c4ccccc4)nn23)cc1 | 5.27% (active) |
| COc1ccc2c(-c3ccc(F)cc3)c(C#N)c(=NC(C)=O)oc2c1 | -17.4% (active) |
| CCCCCn1c(=N)n(CC(O)COc2cccc(C)c2)c2ccccc21 (stereo not given) | 2.51% (active) |
| COc1ccc2sc3c(NCCCNCCO)nc4ccccc4c3c(=O)c2c1 | 36.5% (inactive) |
